Hits are enriched below; roughly 2.9% of the tested compounds scored in any of these assays.
EBV LMP1 NFkB: reduces LMP1-driven NF-kappaB luciferase signal | LMP1-induced NF-kappaB luciferase reporter cells, luminescence | inhibition, % at 12.5 µM | 0.69% of 350,000 active | AID 504558; in the data active = inhibition above about 41%; inconclusive = no clear call, values can overlap the other calls
CF NFkB inh: blocks PAF-induced NF-kB reporter in cystic fibrosis cells; 0.86% of 360,000 active; inhibition, % at 5 µM; KKLEB NF-kB-GFP reporter, GFP fluorescence overnight;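 active = at least 50% inhibition at 5 µM, scaled per plate between neutral and stimulator controls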;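 note: PAF is a Pseudomonas aeruginosa culture filtrate used as stimulus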
Peg3 promoter: Peg3 promoter activity inhibition | HeLa PEG-Prom luciferase reporter, luminescence, overnight | inhibition, % at 20 µM | 1.7% of 360,000 active;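 active = inhibition of at least 50% at 20 µM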
Shn3 inh set2: inhibitors of Schnurri-3 3'UTR reporter in osteoblasts | Clone20 osteoblast Shn3 3'UTR firefly luciferase, 24 h | inhibition, % at 12.5 µM | 0.52% of 360,000 active | AID 588674;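 active = mean inhibition of at least 75% with every replicate also reaching 75%; inconclusive = mean inhibition at least 75% but some replicate below; inactive = mean inhibition below 75%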
KKLEB tox: reduces viability of KKLEB cystic fibrosis airway cells | activity change (cytotoxicity), % at 5 µM | 0.36% of 360,000 active | KKLEB CF airway cells viability, ATPlite luminescence, overnight; active compounds read low; cells stimulated with P. aeruginosa culture filtrate;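 active = corrected activity change at or below -50% at 5 µM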
MITF TRPM1 inh: reduces MITF-dependent TRPM1 promoter luciferase signal; SK-MEL-5 TRPM1 promoter luciferase, 24 h; inhibition, % at 12.5 µM; 0.83% of 330,000 active; AID 488899;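 active = mean inhibition across replicates of 60% or more, whatever share of single replicates reaches that level; inconclusive = some that reach 60%, reason not given; inactive = mean inhibition across replicates below 60%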
Of the large screens only hits and unclear results are named; the others gave an inactive call; ! = not active in a repeat.

COC(=O)c1ccccc1NC(=O)c1nc(S(=O)(=O)Cc2ccccc2)ncc1Cl	CF NFkB inh 96, Peg3 promoter 92, Shn3 inh set2 95, KKLEB tox -95, MITF TRPM1 inh 93
CCOc1cc(NC(=O)CCl)c(OCC)cc1NC(=O)CCl	Peg3 promoter 50, MITF TRPM1 inh 76
O=C1c2[nH]c3ccccc3c2CC1N1C(=O)c2ccccc2C1=O (stereo not drawn)	none (no result: MITF TRPM1 inh)
CCc1nnc(NC(=O)c2nc(S(=O)(=O)Cc3ccc(C)cc3)ncc2Cl)s1	CF NFkB inh 94, Peg3 promoter 106, Shn3 inh set2 94, KKLEB tox -82, MITF TRPM1 inh 69
CCCCNC(=O)C1(C)CCCCN1Cc1ccc(OCc2ccccc2)cc1 (stereo not drawn)	none (no result: EBV LMP1 NFkB, MITF TRPM1 inh)
O=C(c1ccoc1)N1CCN(c2cc(-c3ccco3)nc3cc(-c4ccccc4)nn23)CC1	Peg3 promoter 74 (no result: MITF TRPM1 inh)
O=C(N/N=C/c1ccc(O)cc1)c1[nH]c2ccc(Br)cc2c1-c1ccccc1	CF NFkB inh 57.6, MITF TRPM1 inh 62.9
Cc1[nH]n(-c2ccc(Cl)cc2)c(=O)c1C=NC12CN3CN(CN(C3)C1)C2	none
CCN1/C(=C/c2ccc3cc(C)ccc3[n+]2CC)Sc2ccc3sccc3c21	Peg3 promoter 111, Shn3 inh set2 93, MITF TRPM1 inh 100
Cc1ccc(NS(=O)(=O)c2cc([N+](=O)[O-])ccc2NNC(=S)Nc2cc(C)ccc2C)c(C)c1	none
Cc1ccc(NC(=O)CN(C)C(=O)Cn2ccsc2=N)cc1	none
Cc1cc(Cl)n2nc(C)c(-c3ccc(Cl)cc3)c2n1	Peg3 promoter 103.7
CCOC(=O)N1CCN(C2=C(NS(=O)(=O)c3ccccc3)C(=O)c3ccccc3C2=O)CC1	none
Cc1cc(C)nc(NC(N)=NCCc2ccccc2)n1	MITF TRPM1 inh 65
O=C(NCC(=O)N1CCN(Cc2ccccc2)CC1)c1ccc(Br)o1	none
COc1ccc2cc(C(=O)NC3CCCCC3)c(=O)oc2c1	EBV LMP1 NFkB 81
CNC(=O)CC1C(=O)N(c2ccc(OC)cc2)C(=S)N1NC(=O)c1cccc(F)c1 (stereo not drawn)	Peg3 promoter 69 (no result: EBV LMP1 NFkB, MITF TRPM1 inh)
C[C@@H]1CN([C@@H](C)CO)S(=O)(=O)c2ccc(/C=C/c3ccccc3)cc2O[C@@H]1CN(C)Cc1ccc(C(=O)O)cc1	EBV LMP1 NFkB 55 (no result: MITF TRPM1 inh)
COc1ccc2[nH]c3c(c2c1)CCN1C(=O)C(CC(=O)NCCN2CCOCC2)C[C@H](C(=O)N2CCCCC2)[C@@]31CCc1ccccc1 (stereo partly drawn)	none
COc1ccc2[nH]c3c(=O)n(N)c(=O)[nH]c3c2c1	none
O=C(O)c1ccc(C(=O)O)c(C(=O)c2ccc(NC(=O)c3ccccc3)cc2)c1	EBV LMP1 NFkB 60
O=C1C(Cl)=C(NCCCO)C(=O)c2ccccc21	MITF TRPM1 inh 84
Cc1ccccc1S(=O)(=O)NC(=O)C1(C)CCN1C(=O)CC1CCCC1 (stereo not drawn)	none (no result: EBV LMP1 NFkB, MITF TRPM1 inh)
CC(C)C[C@H]1CN([C@@H](Cc2ccccc2)CN2CCC[C@@H]2CN2C(=O)C(=O)NC[C@@H]2Cc2ccccc2)C(=O)C(=O)N1CCc1ccccc1	none (no result: EBV LMP1 NFkB, MITF TRPM1 inh)
CN(C)C(=O)/C(C#N)=C\c1cc(Br)c(Sc2ccc(Cl)cc2)o1	Peg3 promoter 78.4
O=C(CSc1nc2[nH]ncc2c(=O)[nH]1)Nc1cc(C(F)(F)F)ccc1Cl	none (no result: MITF TRPM1 inh)
O=C(/C=C/c1ccc([N+](=O)[O-])cc1)c1cccs1	none
COc1cc(NC(=O)C2(C)CCN2C(C)C)cc(OC)c1OC (stereo not drawn)	none (no result: EBV LMP1 NFkB, MITF TRPM1 inh)
CCN1/C(=C/c2ccc3cc(C)cc(C)c3[n+]2CC)Sc2cc(C)ccc21	Peg3 promoter 99, KKLEB tox -53, MITF TRPM1 inh 83
O=C(NC(c1ccc(F)cc1)c1ccc2ccccc2n1)C1CCN(Cc2ccc3ccccc3n2)CC1 (stereo not drawn)	none (no result: EBV LMP1 NFkB, MITF TRPM1 inh)
O=C1C=CC(n2cc(F)c(=O)[nH]c2=O)O1 (stereo not drawn)	none (no result: MITF TRPM1 inh)
CCOc1ccc(C(C)=O)cc1COc1cccnc1[N+](=O)[O-]	EBV LMP1 NFkB 50.8
CCOC(=O)c1c(NC(C)=O)sc2c1CCC(C=O)=C2Sc1ccccc1	Peg3 promoter 99
COc1ccc2c3c(ccc2c1)C(=O)/C(=C/O)CC3	none
C[C@]12C[C@H](O)[C@H]3[C@@H](CCC4=CC(=O)CC[C@@]43C)[C@@H]1CC[C@@H]2C(=O)CO	none
CC(=O)Oc1ccccc1C(=O)Nc1ccccc1	none
Cc1cc([N+](=O)[O-])ccc1-c1ccc(/C=N/NC(=O)c2ccc(Br)o2)o1	Peg3 promoter 110.5
CC1Cc2ccccc2N1c1ncnc(N)c1[N+](=O)[O-] (stereo not drawn)	EBV LMP1 NFkB 76, CF NFkB inh 85
O=C(c1cccs1)c1ccc(-c2cccs2)s1	none
Cc1cccc(NS(=O)(=O)c2ccc(NC(=O)CN(c3cc([N+](=O)[O-])ccc3C)S(C)(=O)=O)cc2)c1	Peg3 promoter 59
Oc1ccc2ccccc2c1C=NNc1ccccn1	EBV LMP1 NFkB 58, CF NFkB inh 77, KKLEB tox -81
O=C(c1cccc(F)c1)N1CCN(c2cccc(Cl)c2)CC1	EBV LMP1 NFkB 45
CCOC(=O)c1cc(-c2ccccc2)sc1NC(=O)COC(=O)c1ccc(Cl)c(S(N)(=O)=O)c1	none
COC(=O)c1ccccc1NC1=C/C(=N\S(=O)(=O)c2cccs2)c2ccccc2C1=O	EBV LMP1 NFkB 86!, CF NFkB inh 83, Peg3 promoter 86, Shn3 inh set2 94!, KKLEB tox -72, MITF TRPM1 inh 78
CCc1ccc2c(c1)NC(=O)C2(C)Cc1ccccc1 (stereo not drawn)	none (no result: EBV LMP1 NFkB, MITF TRPM1 inh)
COc1ccc2c(C(=O)CCl)c[nH]c2c1	CF NFkB inh 73, KKLEB tox -52, MITF TRPM1 inh 75
CCN(CC)CCCNC(=S)N1CCN(c2nc(-c3ccc(F)cc3)cs2)CC1	Peg3 promoter 71
CC[N+](CC)(CC)CCOc1ccc(/C=C/c2ccccc2)cc1	CF NFkB inh 52.8
CCc1nc(Nc2cccc(O)c2)c2oc3ccccc3c2n1	Peg3 promoter 57
CCN(CC)c1ccc(/C=C/c2cccc[n+]2C)c(OC)c1	Shn3 inh set2 89, MITF TRPM1 inh 68
COc1ccc(N2C(=O)C(C)(C)C2c2c(O)ccc3ccccc23)cc1 (stereo not drawn)	none
COC(=O)C1=C(C(=O)OC)[C@@H]2N(Cc3ccccc3)c3ccccc3[C@@]23C[C@@H](C(=O)OC)N(C(=O)c2cc(C)oc2C)C3=N1	Peg3 promoter 55
CN(C)c1ccc2cc(S(=O)(=O)O)cc(O)c2c1	none
COCCCNc1cc(C)nc2ccccc12	none
Cc1ccc(C(=O)N(C)Cc2nc3ccccc3c(=O)[nH]2)cc1NC(=O)c1ccco1	none
C[C@H](CO)N1C[C@H](C)[C@@H](CN(C)C(=O)NC2CCCCC2)Oc2ccc(NC(=O)Cc3ccccc3)cc2C1=O	none
CCOc1cccc(/C=N/NC(=O)c2cccnc2)c1O	none
COC(=O)c1ccc2nc(NC(=O)C3CCCCC3)sc2c1	none
Cc1ccc(C(C[N+](=O)[O-])c2c(-c3ccccc3O)[nH][nH]c2=O)cc1 (stereo not drawn)	Peg3 promoter 96

Bioassay records as filed in PubChem.
